Screening data: PubChem, several laboratories
CSC inhib: cancer stem cell viability inhibitors, primary screen, luminescence. cancer stem cell-like cells viability. 300,000 compounds, 1.1% hits. inhibition, % at 7.5 µM. AID 2717, 2010; in the data active means inhibition above about 75%; inconclusive means no clear call, values can overlap the other calls; tested in HMLE shEcad cells
Jurkat NFkB inh: inhibitors of induced NF-kB luciferase reporter, primary screen, TCR NF-kB activation inhibitor project, cell-based, luminescence, uHTS; Jurkat, PMA/ionomycin-induced NF-kB luciferase reporter; inhibition, % at 4 µM; 330,000 compounds, 0.53% hits; in the data active means inhibition above about 50%
Gli-Sufu antag: Gli-Sufu pathway antagonists, primary screen, luciferase luminescence, Sufu-KO-LIGHT cells, uHTS. Sufu-KO-LIGHT fibroblasts, Gli luciferase reporter luminescence. inhibition, % at 5 µM. 340,000 compounds, 0.74% hits;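 active means inhibition above about 55%, limit read from the data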;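 further: 0% = DMSO-treated cells and 100% = wells with medium but no cells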
Beta cell apopt: inhibitors of cytokine-induced beta cell apoptosis, primary screen, luminescence; INS-1E cytokine-induced death, ATP luminescence, 48 h; percent of positive-control rescue, neutral wells zero; protection from apoptosis, % (no concentration beside the values); 300,000 compounds, 0.8% hits;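 active means Every replicate reaches about 75%, or at least half do and their mean reaches it too, limit read from the data; inconclusive means At least half of replicates reach the limit but their mean does not; inactive means Under half of replicates reach the limit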;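 further: 0% = cytokine-treated negative control wells and 100% = positive control rescue; higher means more ATP so stronger rescue from cytokine killing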
697 NFkB inh: inhibitors of PMA/ionomycin-induced NF-kB reporter, 697 cells, primary screen, B-cell NF-kB inhibitor project, cell-based, luminescence, uHTS | AID 435022, 2010 | inhibition, % at 4 µM | 697 B-cell NF-kB luciferase reporter, 16 h | 330,000 compounds, 0.33% hits; in the data active means inhibition above about 35%
Mdm2-MdmX inh: inhibitors of human Mdm2-MdmX association, primary screen, cell-based, luminescence, split luciferase, SaOS-2, uHTS | 330,000 compounds, 3% hits | Protein Mdm4 (Homo sapiens) + E3 ubiquitin-protein ligase Mdm2 (Homo sapiens), … | SaOS-2 split-luciferase Mdm2/MdmX complementation | inhibition, % at 8 µM | AID 485346, 2010;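 active means inhibition of at least 50% at 8 µM in the primary screen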
Target sequence (O15151 whole entry, looked up): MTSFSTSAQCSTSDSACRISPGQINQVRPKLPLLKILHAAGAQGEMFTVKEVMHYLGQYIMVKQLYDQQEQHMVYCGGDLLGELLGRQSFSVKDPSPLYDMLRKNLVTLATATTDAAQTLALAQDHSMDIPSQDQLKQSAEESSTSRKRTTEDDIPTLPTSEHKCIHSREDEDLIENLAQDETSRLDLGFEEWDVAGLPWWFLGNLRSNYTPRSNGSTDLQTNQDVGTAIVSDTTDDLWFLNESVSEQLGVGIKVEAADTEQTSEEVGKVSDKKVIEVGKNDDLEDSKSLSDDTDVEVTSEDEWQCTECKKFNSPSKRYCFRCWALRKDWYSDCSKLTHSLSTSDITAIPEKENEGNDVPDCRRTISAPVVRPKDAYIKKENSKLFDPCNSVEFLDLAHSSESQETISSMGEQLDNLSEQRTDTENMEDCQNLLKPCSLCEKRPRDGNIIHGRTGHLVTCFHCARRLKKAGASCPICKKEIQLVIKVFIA
Target sequence (Q00987 whole entry, looked up): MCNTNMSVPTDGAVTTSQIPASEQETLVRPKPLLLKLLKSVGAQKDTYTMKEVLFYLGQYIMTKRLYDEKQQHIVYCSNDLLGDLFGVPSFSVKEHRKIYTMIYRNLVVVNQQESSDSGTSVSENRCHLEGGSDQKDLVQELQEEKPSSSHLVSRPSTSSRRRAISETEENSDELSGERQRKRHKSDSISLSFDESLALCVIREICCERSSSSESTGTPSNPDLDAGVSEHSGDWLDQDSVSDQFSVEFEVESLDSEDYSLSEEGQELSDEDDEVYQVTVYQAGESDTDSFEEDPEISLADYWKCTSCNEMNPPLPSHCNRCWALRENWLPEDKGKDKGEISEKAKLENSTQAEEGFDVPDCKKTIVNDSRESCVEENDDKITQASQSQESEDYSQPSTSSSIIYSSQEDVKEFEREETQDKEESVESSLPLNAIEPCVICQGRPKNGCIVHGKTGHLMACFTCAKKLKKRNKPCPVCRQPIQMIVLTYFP
Mdm2-MdmX conf: Mdm2-MdmX complex disruptors, retested hits, confirmation, luminescence, single concentration; shares compounds with Mdm2-MdmX inh; Mdm2-MdmX binding, luminescent assay; inhibition, % at 8 µM; 10,000 compounds, 55% hits; AID 489028, 2010; in the data active means inhibition above about 40%
Full FLuc ctr: full-length luciferase signal inhibition, confirmation, counter-screen for Mdm2/MdmX interaction inhibitor project, cell-based, single concentration, SaOS-2; shares compounds with Mdm2-MdmX inh; inhibition, % at 8 µM; 6,200 compounds, 77% hits; SaOS-2 full-length luciferase counterscreen, luminescence; AID 504607, 2011;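 active means mean inhibition at 8 µM reaching about 37%, which flags the compound as non-specific, limit read from the data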;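 further: p53-null SaOS-2 cells with luciferase driven by a doxycycline-inducible promoter; compound on cells about two nights before reading with doxycycline added after day one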
The depositor's hits bear a star; ? = inconclusive; nt = no result given. Rows were chosen to be rich in hits. Some 4.5% of all compounds tested hit in one or more screens of this group.

SMILES	CSC inhib	Jurkat NFkB inh	Gli-Sufu antag	Beta cell apopt	697 NFkB inh	Mdm2-MdmX inh	Mdm2-MdmX conf	others
O=C(NN=Cc1ccc(O)cc1O)c1ccccc1NS(=O)(=O)c1cccs1	-5	7	19	2	6	55*	38	Full FLuc ctr=47*
COc1ccc(CNc2nc3ccccc3n2CCN2CCOCC2)cc1	-10	-1	10	-3	-35	28	nt
Cc1cc(NC(=O)CSc2nc(-c3ccco3)cc(C(F)(F)F)n2)no1	-20	46	-2	18	-26	65*	53*	Full FLuc ctr=77*
C=CCc1cccc(/C=N/NC(=O)CCC(=O)Nc2ccc(F)cc2)c1O	22	24	3	93*	-3	71*	64*	Full FLuc ctr=17
CCOC(=O)c1nnc(-c2ccc(C)cc2)nc1Sc1ccccc1Cl	53	-2	15	-5	9	54*	21
CC(=O)Nc1c2c3c(cccc3n(C)c1=O)C(=O)c1ccccc1-2	nt	6	-12	-11	13	16	nt
COc1ccc(Cc2[nH]n3c(=O)cc(C(C)C)nc3c2-c2ccccc2)cc1	-19	2	14	30	0	62*	62*	Full FLuc ctr=40*
CCCCn1c(O)c(N=NC(=O)c2ccncc2)c2cc(Br)ccc21	51	-9	-2	10	-16	64*	40*	Full FLuc ctr=63*
N#Cc1ccccc1S(=O)(=O)N1CCC(C(=O)NCc2ccccc2CN2CCCC2)CC1	nt	-16	9	-2	-9	-22	nt
O=C(N/N=C1/CC2CCC1C2)c1cc2ccccc2cc1O (stereo not drawn)	9	14	-17	5	11	52*	41*	Full FLuc ctr=83*
Cc1cc2c([nH]c3ccccc32)c2c1OC(C)(C)C=C2	12	-82	-48	nt	-66	-172	nt
CC1(C)CC[C@]2(C(=O)O)[C@H](O)C[C@]3(C)C(=CCC4[C@@]5(C)C[C@H](O)[C@H](O)[C@@](C)(CO)C5CC[C@]43C)[C@@H]2C1 (stereo partly drawn)	-4	-1	-2	-3	22	1	nt
COc1ccc(C(=O)c2ccc(Cl)c([N+](=O)[O-])c2)cc1	38	47	-12	53	7	70*	70*	Full FLuc ctr=111*
Nc1cc(Cl)nc(N/N=C/c2ccccc2[N+](=O)[O-])n1	0	-54	6	5	-60	-71	nt
Cc1ccc(S(=O)(=O)N(Cc2ccc([N+](=O)[O-])cc2)C(=O)N2CCN(C)CC2)cc1	nt	-3	-6	nt	16	-3	nt
Cn1c(Oc2ccc3c(c2)OCO3)nc2c1c(=O)n(Cc1ccccc1)c(=O)n2C	7	13	15	9	20	62*	22
Cc1ccccc1Nc1nnc(SCC(=O)NC(=O)Nc2ccc3c(c2)OCCO3)s1	-7	-9	nt	-1	-34	33	nt
CN(Cc1c(F)cccc1Cl)C(=O)c1cnc2ccccc2n1	-13	-1	-7	-9	-14	-12	nt
Cn1cc(/C=N\O)nc2c(=O)n(-c3ccccc3)c(=O)nc1-2	-8	-13	5	2	12	-4	nt
CC(C)(C)[C@@H]1COC(=O)[C@H](Cc2ccc(F)cc2)C/C=C\C[C@H](CC(=O)N(CCO)Cc2ccccc2)C(=O)N1	-9	21	11	5	27	21	nt
Cc1ccc(NC(=O)CN2C(=O)C(=O)N(C3CCCC3)C2=O)c(Cl)c1	nt	9	2	-7	22	10	nt
CCCn1nc(C(=O)Nc2cccc(S(=O)(=O)N(C)c3ccccc3)c2)c2ccccc2c1=O	-4	2	-4	12	-15	53*	13
C[C@]12c3[nH]c4ccccc4c3CCN1C(=O)C(CC(=O)NCC13CC4CC(CC(C4)C1)C3)C[C@@H]2C(=O)N1CCCCC1 (stereo partly drawn)	52	10	-4	6	-5	38	nt
CC(Sc1nc(C(F)(F)F)nc2ccccc12)C(=O)NC1CCCC1 (stereo not drawn)	nt	-1	-3	nt	9	-8	nt
CCCn1c(=O)c2[nH]c(-c3ccc(OCC(=O)Nc4ccc(C#N)cc4)cc3)nc2n(CCC)c1=O	4	3	-7	2	23	53*	22
SMILES	CSC inhib	Jurkat NFkB inh	Gli-Sufu antag	Beta cell apopt	697 NFkB inh	Mdm2-MdmX inh	Mdm2-MdmX conf	others
COc1ccc(-c2csc(NC(=O)CS(=O)(=O)c3ccc(F)cc3)n2)cc1OC	-4	5	2	4	-2	6	nt
CN(C)/C=C/c1c([N+](=O)[O-])c2ccc(O)cc2n1-c1ccccc1	-8	5	-14	-17	-9	61*	68*	Full FLuc ctr=54*
Cc1ccc(C(=O)c2oc3ccccc3c2NC(=O)c2cc(-c3cc(C)ccc3O)n[nH]2)cc1	6	5	-6	24	6	78*	32	Full FLuc ctr=72*
Cc1c(CCOC(=O)C23CC4CC(CC(C4)C2)C3)sc[n+]1Cc1ccccc1	45	-11	9	10	-20	7	nt
Cc1onc(-c2c(Cl)cccc2Cl)c1NC(=O)NNc1ccccc1	3	-8	47	9	3	-6	nt
Cc1ccc2nsnc2c1S(=O)(=O)N(Cc1cc2cccc(C)c2[nH]c1=O)CC1CCCO1 (stereo not drawn)	6	16	-6	1	33	57*	47*	Full FLuc ctr=85*
Cc1cc(C)n(-c2nc(SCCN(C)C)c3c4c(sc3n2)CCCC4)n1	-6	3	1	30	-34	92*	60*	Full FLuc ctr=72*
Cc1c(C(=O)N2CCN(Cc3ccc4c(c3)OCO4)CC2)sc2ncnc(N3CCN(c4ccccc4)CC3)c12	19	25	48	3	-13	73*	34
CCOC(=O)N1CCC(NC(=O)c2cc3cc4cc(OC)ccc4nc3o2)CC1	-6	-5	-48	8	2	11	nt
CC(C)(C)C(=O)N1CCN(c2ccc(NC(=O)c3ccc([N+](=O)[O-])o3)cc2)CC1	1	28	-5	-19	-4	54*	46*	Full FLuc ctr=31
COc1ccccc1NS(=O)(=O)c1cccc(C(=O)N2CCN(Cc3ccc4c(c3)OCO4)CC2)c1	13	5	33	10	-6	8	nt
COc1ccc(S(=O)(=O)NNC(=O)Nc2ccc(F)cc2)cc1	11	-8	-1	-4	-10	-12	nt
